The campaign covered roughly 350,000 compounds. About 1,600 (0.46%) were called active.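 Rule for the calls: active = activation of at least 50%, plus an integration ratio under a set limit after plate pattern correction; inactive = the rest.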 For the sample, actives were picked, then their nearest neighbours and some compounds at random.

Activation data for 55 molecules are collected here from PubChem BioAssay AID588473 (Sanford-Burnham Center for Chemical Genomics, 2011).

The assay concerns CRF-binding protein / CRF receptor 2 complex (human). Briefly: activators of CRF-R2 with CRF-BP – cell-based, HEK293, calcium dye fluorescence, uHTS, primary screen (AID 588473).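 Note: plate controls were neutral control wells without compound for no effect and CRF at EC100 for full effect.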 Conditions: calcium dye fluorescence (FLIPR), at 13.2 µM, active compounds read high, percent of saturating CRF peptide response.
As to `CCN(Cc1nc2ccccc2c(=O)[nH]1)Cc1cc(=O)oc2cc(C)c(C)cc12`, the activation is -0.08% (inactive). In the case of `O=C(CCN1CCN(c2ccccc2)CC1)NNC(=S)Nc1ccccc1`, the activation was -0.17% (inactive).

For the molecule `Cc1ccnc2nc(C(=O)OCC(=O)N(CC(C)C)CC(C)C)nn12`, the activation was 3.18% (inactive). Regarding `CC(C)n1c(-c2ccncc2)n[nH]c1=S`, the activation was -1.12% (inactive). Turning to `CC(C)OC(=O)C(C#N)c1nc2ccccc2nc1N1CCN(Cc2ccccc2)CC1` (stereo not given), the activation was 4.17% (inactive). The same measure for `COc1cc([N+](=O)[O-])cc([N+](=O)[O-])c1NC(=O)N1CCOCC1`: -0.3% (inactive); for `O=C1NC[C@@H](c2ccccc2)OC(=O)[C@H](Cc2ccc(F)cc2)CC/C=C/C[C@H]1CC(=O)N(CCO)Cc1ccccc1`: 54.7% (active). For the molecule `NS(=O)(=O)c1ccc(NC(=O)COC(=O)c2c3c(nc4ccccc24)/C(=C\c2ccc4c(c2)OCO4)CCC3)cc1`, the activation was 0.53% (inactive). For `O=C(OCCN=C1NS(=O)(=O)c2ccccc21)c1cccc([N+](=O)[O-])c1`, the activation is -1.89% (inactive). In the case of `NC(=O)c1cc(-c2cccnc2)nc2ccc(Br)cc12`, the activation was -0.32% (inactive). Take `CN(Cc1ccccc1Cl)C(=O)C1CCC(=O)N(CCc2cccc(F)c2)C1` (stereo not given): the activation was 0.61% (inactive). For the molecule `CC1=CC2=NC(=O)/C(=C/c3coc4ccccc4c3=O)C(=N)N2O1`, the activation was 147% (active).

Turning to `CCCN(CC(=O)Nc1ccc(C(N)=O)cc1)CC(=O)Nc1ccccc1C`, the activation is -1.42% (inactive). Take `CCOC(=O)Cc1c(C)nc2c(C#N)c(C)nn2c1C`: the activation was -2.38% (inactive). To `Cc1cc2nc3c(=O)n(Cc4ccccc4)c(=O)[nH]c3nc2cc1N` belongs 89.5% (active); to `O=C(CCN1C(=O)c2ccccc2C1=O)Nc1cccc(F)c1`, -0.06% (inactive). As to `CSc1ccccc1NC(=O)C(C)N1C(=O)c2ccccc2S1(=O)=O` (stereo not given), the activation was 1.1% (inactive). Turning to `COc1ccc(C(=O)NC(=S)NC2CCCCC2)cc1`, the activation was 1.07% (inactive). In the case of `CCOCCc1c(O)nc(SCC(=O)NCc2ccco2)[nH]c1=O`, the activation was 0.28% (inactive).

In the case of `O=C(O)C(c1ccccc1)N1C(=O)/C(=C\c2ccc(-c3cccc(Cl)c3)o2)SC1=S` (stereo not given), the activation is 53.1% (active). For the molecule `COc1ccc(N2CCN(C(CNS(=O)(=O)c3ccc(C)cc3)c3ccccc3)CC2)cc1` (stereo not given), the activation was -2.07% (inactive). With `O=C1N[C@@H](c2ccccc2)COC(=O)[C@H](Cc2ccc(F)cc2)C/C=C\C[C@@H]1CC(=O)N(CCO)Cc1ccccc1`, the activation was -2% (inactive).

For `COc1cc(C)c(C)cc1S(=O)(=O)N1CCCc2ccccc21`, the activation is 53.4% (active). In the case of `CN1C(=O)c2cccc3c(N)ccc(c23)C1=O`, the activation was 222% (active). As for `CC(N=Cc1nc(-c2ccccc2)oc1O)c1ccccc1` (stereo not given), the activation was -5.27% (inactive).

`CCOc1ccc(C2=CC(c3ccccc3)n3ncnc3N2)cc1` (stereo not given): the activation is 53.1% (active).

In the case of `Cc1ccc(N2C(=O)CC(Nc3cccc4ccccc34)C2=O)cc1` (stereo not given), the activation is 0.15% (inactive).

For `CC(Oc1ccc2ccccc2c1)C(=O)NNC(=S)NC(=O)c1ccco1` (stereo not given), the activation is 58.2% (active). On to `CCOC(=O)[C@H]1[C@H]2COc3ccccc3[C@@H]2N2C(=O)CN(Cc3ccccc3)C(=O)[C@@]12C`, for which the activation was -0.27% (inactive). With `Cc1ccc(S(=O)(=O)Nc2nc(CN3CCOCC3)nc3sc(C)c(C)c23)cc1`, the activation was 3.71% (inactive). On to `Cc1ccc(CN(C)C[C@@H]2OCc3cnnn3CCCC(=O)N([C@@H](C)CO)C[C@H]2C)cc1`, for which the activation was 0.05% (inactive).

Turning to `Cc1noc(C)c1S(=O)(=O)N(C)Cc1ccccc1`, the activation is -2.84% (inactive).

On to `CCC(=O)N1CCc2cc(Br)c(S(=O)(=O)NCCN3CCCCC3CC)cc21` (stereo not given), for which the activation was -1.55% (inactive). As to `CCc1ccc(NC(=O)CN2C(=O)COc3ccc(S(=O)(=O)N4CCCC4)cc32)cc1`, the activation is -5.92% (inactive). As to `CCOC(=O)Cc1cc(=O)[nH]c(=O)[nH]1`, the activation was -0.34% (inactive). To `Cc1ccc(S(=O)(=O)N2CCCCC2)cc1NC(=O)c1cccnc1` belongs 6.52% (inactive); to `CCc1ccc(CN(C)C(=O)CCc2nnc(-c3ccc(-c4ccccc4)cc3)o2)nc1`, -0.63% (inactive). As to `CCOc1cc(/C=N/NC(=O)c2c(C)nc3ccc(Cl)cn23)ccc1O`, the activation is -0.91% (inactive).

For `CCCCn1c(=S)[nH]c2ncccc2c1=O`, the activation is 2.09% (inactive). Take `COc1ccc(N(CC(=O)N2CCCCCC2)S(=O)(=O)c2ccccc2)cc1`: the activation is 0.06% (inactive). With `CC(C)CNC(=O)/C=C/C(=O)O`, the activation was -1.76% (inactive). Consider `Cc1onc(-c2ccccc2)c1C(=O)NNC(=S)NC(=O)c1ccc(F)cc1`, for which the activation is 181% (active). With `CCN(CC)CCCC(C)n1c2nc(=O)[nH]c(=O)c-2nc2cc(Cl)ccc21` (stereo not given), the activation was 192% (active). Turning to `CCCNC(=O)c1ccc(N2CCC3(CC2)CC(c2ccc(Cl)cc2)=NO3)c([N+](=O)[O-])c1`, the activation was 0.95% (inactive).

In the case of `CCC1SC(CC)C(=O)N(CC(=O)NC2CCCCC2)C1=O` (stereo not given), the activation is -0.56% (inactive).

Regarding `Clc1ccc2c(c1)C1=C(C(c3ccncc3)O2)C(c2ccc(Br)cc2)n2ncnc2N1` (stereo not given), the activation was 0.45% (inactive). To `CC(OC(=O)CCCOc1ccccc1)C(=O)Nc1ccc(Cl)cn1` (stereo not given) belongs -1.67% (inactive); to `C/C(=N\NC(=O)c1cc2c(s1)CCC(C)C2)c1cccnc1` (stereo not given), -0.26% (inactive); to `Cc1ccc(-c2nn(-c3ccccc3)cc2/C=C2\SC(=S)N(CCCCCC(=O)O)C2=O)o1`, 60.7% (active). On to `COc1cccc(N(CC(=O)NC2CCCC2)C(=O)Cn2nnc(-c3ccc(C)cc3)n2)c1`, for which the activation was -0.55% (inactive).

For `O=C1CCC/C=C/C[C@@H](CC(=O)N(CCO)Cc2ccccc2)C(=O)NC[C@H](c2ccccc2)O1`, the activation was -0.44% (inactive). In the case of `CC(C(=O)O)N1C(=O)c2cccc3cccc1c23` (stereo not given), the activation was -0.43% (inactive). `CC1CCCCC1NCC(=O)Nc1ccccc1C(=O)Nc1ccccc1` (stereo not given): the activation was -2.89% (inactive). Regarding `COc1ccc(NC(=O)N(C)C[C@H]2Oc3ncc(C#C[C@@H](C)O)cc3C(=O)N([C@H](C)CO)C[C@H]2C)cc1`, the activation is 5.65% (inactive).

As for `COc1ccc(OCCCn2cccc2/C=C2/C(=N)N3OC(C)=CC3=NC2=O)cc1`, the activation was 4.44% (inactive).
